Compounds with a hit are over-represented: about 5.9% of the library has one in this group of screens.
TGFb SMAD3 inh – TGF-b pathway inhibition | AID 588855 | 410,000 tested, 1.2% active | HepG2 CAGA-GFP TGF-b/SMAD3 reporter, GFP fluorescence, 18 h; TGF-beta stimulated, 500 pg/mL final | Potency, µM (doses to about 46.1 µM), inactives show at the top dose activity, negative = inhibition, most hits filed as inhibitors; note: % is set by controls: 0 for no effect and ±100 for the full control effect; nearly all actives have a fitted effect of over 65% in size
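TGF-beta reporter screen: HEPG2 CAGA-GFP, 1% FBS, 500 pg/mL TGF-beta final, 18 h; per-cell GFP summed per well; curves fitted and categorized by class.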
HepG2 tox – counter-screen for TGF-b inhibitors: cytotoxicity in HepG2 cells; HepG2 CAGA-GFP viability, ATP luminescence, 18 h; Potency, µM (series often up to 46.1 µM), inactives show at the highest dose activity change, negative = cytotoxicity, usual class: cytotoxic; 410,000 tested, 0.76% active
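HepG2 CAGA-GFP cells (1000/well, DMEM with 1% FBS) received compound, then TGF-beta at 500 pg/mL final, and were incubated 18 hours at 37 degrees C. Viability was read by CellTiter-Glo luminescence. Media-only wells were set as complete cell-killing and DMSO as no toxicity.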
KB-V1 MDR tox – KB-V1 MDR subline cytotoxicity; KB-V1 MDR cells viability, CellTiter-Glo, 72 h; 400,000 tested, 3.4% active; Potency, µM (doses to about 46.1 µM), actives largely listed as cytotoxic; AID 1347076; note: % is set by controls: 0 for no effect and ±100 for the full control effect; nearly all actives have a fitted effect of over 60% in size
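Following 72 h at 37 degrees C with compound, KB-V1 cell viability was read by CellTiter-Glo luminescence, medium being phenol-red-free DMEM plus 10% FBS; concentration-response parameters came from normalized, curve-fitted qHTS data.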
ATXN2 expr inh – inhibitors of ATXN2 expression; HEK-293 ATXN2-luciferase reporter, luminescence, 24 h; Potency, µM (top dose mostly 57 µM), without a hit: at the highest dose activity change, negative = inhibition, hits mostly inhibitors; 360,000 tested, 0.72% active; AID 1745845; note: % is set by controls: 0 for no effect and ±100 for the full control effect; nearly all actives have a fitted effect of over 55% in size
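qHTS (up to 57 uM final) was run with 24 h compound exposure of reporter cells at 37 °C. Each well was multiplexed: SteadyGlo luminescence measured ATXN2-luciferase expression after a fluorogenic Gly-Phe-AFC viability readout (25 uM final).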
KB-3-1 tox – KB-3-1 parental cell cytotoxicity. KB-3-1 viability, CellTiter-Glo ATP luminescence, 72 h. Potency, µM (series often up to 46.1 µM), actives largely listed as cytotoxic. 400,000 tested, 1.4% active. AID 1347075; note: % is set by controls: 0 for no effect and ±100 for the full control effect; nearly all actives have a fitted effect of over 60% in size
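Multi-concentration cytotoxicity screen in KB-3-1 cells grown in DMEM lacking phenol red with 10% FBS. After 72 h at 37 °C with compound, ATP-dependent luminescence was recorded.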
S2 tox – cell viability loss in ATXN counter-screen | AID 651635 | 400,000 tested, 0.49% active | S2 cells (HEK-293 line with an ATXN2-luciferase reporter) viability, CellTiter-Fluor protease fluorescence, 24 h | Potency, µM (titrated, usually from 56.7 µM), actives largely listed as cytotoxic; note: nearly all actives have a fitted effect of over 40% in size
The depositor's hits bear a star. Calls come from the whole dose curve; as a rule, active = well fitted curve in the direction sought with a large enough effect; inconclusive = small, poorly fitted or top-dose-only effect, or another doubt; inactive = no such curve, though single readings can be large; an effect the other way counts as inactive or inconclusive. Potency is the fitted concentration of half-maximal effect.

Results for CCc1c(-c2ccccc2OC)ncn1Cc1cccc(-c2ccccc2)c1 ?
KB-V1 MDR tox: inconclusive; KB-3-1 tox: 13µM*

Results for COc1cccc2c1cc1c(=O)n(CC(=O)NCc3ccc(N(C)C)cc3)nc(C)n12 ?
TGFb SMAD3 inh: -15%; HepG2 tox: -1%

What do the screens show for `COc1cccc(CN(C)C(=O)c2cc(COc3ccc4ncccc4c3)on2)c1`?
TGFb SMAD3 inh: -18%; HepG2 tox: 10%; KB-V1 MDR tox: 4.1µM*; ATXN2 expr inh: inconclusive; KB-3-1 tox: 4.1µM*; S2 tox: inconclusive

What do the screens show for `CCNc1ccc(Br)cc(C(=O)/C=C/c2ccc(Cl)cc2)c1=O`?
TGFb SMAD3 inh: 0%; HepG2 tox: -43%; KB-V1 MDR tox: 18µM*; ATXN2 expr inh: 22µM*; KB-3-1 tox: 16µM*

What do the screens show for `COc1ccc(-c2nnc(SCC(=O)N3CCC(Cc4ccccc4)CC3)o2)cc1OC`?
TGFb SMAD3 inh: -16%; HepG2 tox: 3%; KB-V1 MDR tox: 5.2µM*; ATXN2 expr inh: -13%; KB-3-1 tox: inactive; S2 tox: inactive

What do the screens show for `Cc1ccc(NC(=O)Cn2c(=O)nc(-c3ccccc3F)c3cc(Cl)ccc32)c(Br)c1`?
TGFb SMAD3 inh: -22%; HepG2 tox: -21%; KB-V1 MDR tox: inconclusive; ATXN2 expr inh: -20%; KB-3-1 tox: 16µM*; S2 tox: inactive

What do the screens show for `COc1ccc(CCNC(=O)c2ccc3c(c2)N(Cc2ccccc2Cl)C(=O)c2ccccc2S3)cc1OC`?
TGFb SMAD3 inh: inconclusive; HepG2 tox: -14%

What do the screens show for `NC(=O)C1CCN(c2ncc(-c3ccc4c(c3)OCCO4)s2)CC1`?
KB-V1 MDR tox: inactive; KB-3-1 tox: inactive

How did CCN(CC)CCCNc1ncnc2ccccc12 do in these assays?
TGFb SMAD3 inh: 10%; HepG2 tox: 5%; KB-V1 MDR tox: inactive; ATXN2 expr inh: 6%; KB-3-1 tox: inactive; S2 tox: inactive

Results for O=C(Cn1c(-c2cccs2)cc2cc(Cl)ccc21)N1CCN(c2ccccc2)CC1 ?
TGFb SMAD3 inh: inconclusive; HepG2 tox: -25%; KB-V1 MDR tox: inactive; ATXN2 expr inh: 1%; KB-3-1 tox: inactive; S2 tox: inactive

How did Cc1ccccc1OCC(=O)NCC(=O)OCC(=O)c1ccc(Br)cc1 do in these assays?
TGFb SMAD3 inh: 16%; HepG2 tox: 5%; KB-V1 MDR tox: inactive; KB-3-1 tox: inactive

What do the screens show for `COc1cc(OC)c(NC(=O)Nc2ccc3c(c2)N(C)C(=O)c2ccccc2S3)cc1Cl`?
TGFb SMAD3 inh: inconclusive; HepG2 tox: 2%

What do the screens show for `O=C(CCS(=O)(=O)c1ccc(Br)cc1)N1CCN(c2ccc(Cl)cc2)CC1`?
TGFb SMAD3 inh: 10%; HepG2 tox: -5%; KB-V1 MDR tox: 5.8µM*; ATXN2 expr inh: -21%; KB-3-1 tox: inactive; S2 tox: inactive

How did Cc1ccc(NC(=O)CSc2nnc(-c3ccco3)c(-c3ccco3)n2)cc1 do in these assays?
TGFb SMAD3 inh: -27%; HepG2 tox: -1%; KB-V1 MDR tox: 5.2µM*; ATXN2 expr inh: -11%; KB-3-1 tox: 5.8µM*; S2 tox: inactive

How did COc1ccc(N2CCN(c3ncnc4c3cnn4-c3ccc(C)cc3C)CC2)cc1 do in these assays?
TGFb SMAD3 inh: -13%; HepG2 tox: -13%; KB-V1 MDR tox: 4.6µM*; ATXN2 expr inh: -10%; KB-3-1 tox: inactive; S2 tox: inactive

Results for COC(=O)Cn1c(=NC(=O)c2ccc3c(c2)OCCO3)sc2ccccc21 ?
TGFb SMAD3 inh: 3%; HepG2 tox: 5%

Screening results (PubChem BioAssay)
